The nature of this assay: chemical genetic growth profiling, strain panel (AID 1159580).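 Note: tested at 20 µM; growth read once vehicle control cultures reached saturation at 30 °C; 1 = growth at the plate median or of vehicle wells; lower values mean less growth of the strain.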 The following applies: S. cerevisiae deletion strains, growth OD.

Molecules are shown by their SMILES. The whole screen tested about 5,500 compounds, of which about 2,000 (36%) were called active. Not shown: some 18% with an inconclusive outcome. This is one part of the list. Values without a mark were called inactive. Cut-off read from the data, not from the text of the source: active = normalized growth mostly below about 0.91 (no sharp cut-off); inconclusive = no clear call, values can overlap the other calls; inactive = mostly above about 0.92.

In the case of `Nc1ccc(CCN2CCN(c3cccc(C(F)(F)F)c3)CC2)cc1`, the normalized growth by setting is: (locus YAL040C, strain CLN3, stronger effect = lower value) 1.05; (locus YCL061C, strain MRC1 (second series), stronger effect = lower value) 0.973; (locus YDR363W, strain ESC2, stronger effect = lower value) 0.894; (locus YER002W, strain NOP16, stronger effect = lower value) 1.03; (locus YGR229C, strain SMI1, stronger effect = lower value) 0.501 (active); (locus YMR307W, strain GAS1, stronger effect = lower value) 1.02. The normalized growth (locus YNL175C, strain NOP13, stronger effect = lower value) was 1.02; the normalized growth (locus YNL197C, strain WHI3, stronger effect = lower value) was 1; the normalized growth (locus YNL224C, strain SQS1, stronger effect = lower value) was 1.01; the normalized growth (locus YOR083W, strain WHI5 (second series), stronger effect = lower value) was 1.02.

The values above are taken from PubChem BioAssay AID1159580 (chemical genetic matrix, 2015).
